Compound activity from PubChem.
Pf growth 48h: Primary qHTS for delayed death inhibitors of the malarial parasite plastid, 48 hour incubation | P. falciparum luciferase growth in erythrocytes, 48 h | Potency, µM (series often up to 28.7 µM), most hits filed as inhibitors | 5.9% of 310,000 active | AID 504832, 2011
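Luciferase-expressing P. falciparum in infected erythrocytes (2% hematocrit, 0.1% parasitemia final) in RPMI 1640/0.5% Albumax were exposed to compound for 48 hours at 37 C, 5% CO2; growth read as luminescence.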
Pf growth 96h: Primary qHTS for delayed death inhibitors of the malarial parasite plastid, 96 hour incubation | P. falciparum luciferase reporter growth, 96 h | 6.9% of 320,000 active | Potency, µM (doses to about 28.7 µM), most hits filed as inhibitors | AID 504834, 2011
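Cell-based qHTS: luciferase-tagged P. falciparum in erythrocytes (2% hematocrit, 0.05% parasitemia final) incubated with compounds for 96 hours, 37 C, 5% CO2; luciferase detection reagent then added and luminescence measured.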
SARS PLP yeast: qHTS of Yeast-based Assay for SARS-CoV PLP; S. cerevisiae expressing SARS-CoV PLpro, growth rescue; 0.19% of 330,000 active; Potency, µM (top dose mostly 32.9 µM), usual class: activators; AID 485353, 2010; calls by dose curve; further: nearly all actives have a fitted effect of over 55% in size
NS1 inh: qHTS Assay for Inhibitors of Influenza NS1 Protein Function; 0.4% of 270,000 active; AID 2326, 2010; Potency, µM (doses to about 46.1 µM); calls by dose curve; further: actives are rising curves; nearly all actives have a fitted effect of over 50% in size
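Growth recovery, yeast-based: influenza A NS1 expressed in S. cerevisiae causes slow growth, and suppressors are detected by OD600. The parent strain without NS1 is used as positive control.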
Large screens that a line does not name were inactive. Shown are actives, neighbours in structure and some others; about 10% of the full set was active somewhere. Unless noted, the call rests on the fitted dose curve; in most records, active means well fitted inhibition curve with a large enough effect; inconclusive means small, poorly fitted or top-dose-only effect, or another doubt; inactive means no such curve, though single readings can be large or run the other way.

Cc1cc(Nc2cccc(F)c2)nc(NCc2ccccc2)n1	Pf growth 48h 0.37µM, Pf growth 96h inconclusive
CC(=O)N1c2c(cc(Br)cc2S(=O)(=O)N2CCN(c3ccccc3F)CC2)CC1C (stereo not drawn)	Pf growth 48h inconclusive, Pf growth 96h 12µM
CC(C)CC(NC(=O)C(CO)NC(=O)C1CCC(=O)N1)C(N)=O (stereo not drawn)	Pf growth 96h 10µM (no result: NS1 inh)
COc1nc(C)c2cc(C)oc2n1	none
Cc1cc(OC(F)F)ccc1NC(=S)NCCc1ccccc1	none
Cc1noc(C)c1COC(=O)c1ccc(F)c(S(=O)(=O)N2CCOCC2)c1	Pf growth 48h inconclusive, Pf growth 96h inconclusive (no result: NS1 inh)
Cc1ccc(CCNC(=O)C2CCN(S(=O)(=O)c3ccc4c(c3)CCC(=O)N4)CC2)cc1	none
O=C(OCc1cccc(Cl)c1)c1cc(S(=O)(=O)N2CCCCC2)ccc1N1CCOCC1	Pf growth 48h inconclusive, Pf growth 96h 13µM
CCC(C(=O)c1ccc(O)cc1)c1ccccc1 (stereo not drawn)	Pf growth 48h 13µM
Cc1ncc(CO)c(/C=N/NC(=O)c2cc(O)c(O)c(O)c2)c1O	Pf growth 48h 2.6µM, Pf growth 96h inconclusive, SARS PLP yeast inconclusive (no result: NS1 inh)
C[N+](C)(C)CC(=O)N/N=C/c1c2ccccc2cc2ccccc12	Pf growth 48h 9.3µM, Pf growth 96h 6.6µM, SARS PLP yeast inconclusive
Cc1cccc(Nc2c3c(nc4ccccc24)CCC3)c1	Pf growth 48h 12µM, Pf growth 96h inconclusive
Cc1ccc(-c2nn(-c3ccccc3)cc2C(=O)N2CCN(c3ccccn3)CC2)cc1	Pf growth 48h inconclusive, Pf growth 96h inconclusive (no result: NS1 inh)
CCOc1ccc(CCNC(=O)COC(=O)CNS(=O)(=O)c2ccc(NC(C)=O)cc2)cc1OCC	Pf growth 48h inconclusive, Pf growth 96h 8.3µM (no result: NS1 inh)
COc1ccc(NC(=O)c2c(NC(=O)CNCc3ccco3)sc3c2CCC3)cc1	Pf growth 48h 2.6µM, Pf growth 96h inconclusive
Cc1c(C(=O)N2CCN(S(=O)(=O)c3cc(F)ccc3F)CC2)oc2ccccc12	Pf growth 48h inconclusive (no result: NS1 inh)
CO[C@@H]1C[C@H](O[C@H]2[C@@H](C)[C@H](O[C@@H]3O[C@@H](C)C[C@@H](N(C)C)[C@@H]3OC(C)=O)[C@H](C)C[C@]3(CO3)C(=O)[C@H](C)[C@H](OC(C)=O)[C@H](C)[C@H](C)OC(=O)[C@@H]2C)O[C@H](C)[C@@H]1OC(C)=O	Pf growth 96h inconclusive (no result: SARS PLP yeast, NS1 inh)
CCn1c(CCc2ccccc2)n[nH]c1=S	Pf growth 96h 10µM
CC(C)c1ccc(NC(=O)Cn2nnc(C(=O)NCc3ccc4c(c3)OCO4)c2N)cc1	Pf growth 96h 9.3µM
CC(=O)c1c(C(C)=O)c(C)n(-c2cccc([N+](=O)[O-])c2)c1C	Pf growth 96h 9.3µM
CN(Cc1ccccc1F)C(=O)c1ccccc1Sc1ccccc1C#N	Pf growth 96h inconclusive
O=C(O)c1ccc(Cn2cnc3scc(-c4ccccc4)c3c2=O)cc1	none
c1ccc(Nc2nc(N3CCCCC3)nc(N3CCCCC3)n2)cc1	Pf growth 96h 9.3µM (no result: Pf growth 48h)
CC(Nc1ccnc2cc(Cl)ccc12)c1ccc(S(N)(=O)=O)cc1 (stereo not drawn)	Pf growth 48h 1.85µM, Pf growth 96h 2.33µM
Cc1ccccc1-n1ncc2c1CC(C)(C)CC2NC(=O)c1cn[nH]c1C (stereo not drawn)	Pf growth 96h inconclusive
COc1ccc(OC[C@@H](O)CNC(=O)c2cccc3c2C(=O)c2ccc(Cl)cc2S3(=O)=O)cc1	Pf growth 48h inconclusive, Pf growth 96h 2.1µM (no result: NS1 inh)
O=C(c1ccc(Cl)c(S(=O)(=O)N2CCOCC2)c1)N(Cc1ccco1)Cc1cccs1	Pf growth 48h inconclusive, Pf growth 96h 2.6µM (no result: NS1 inh)
CCOC(=O)[C@H]1[C@H]2COc3ccc(OC)cc3[C@@H]2N2C(=O)c3ccccc3NC(=O)[C@@]12C	Pf growth 48h inconclusive, Pf growth 96h inconclusive (no result: NS1 inh)
COc1cc2c(cc1OC)CN(C(=O)c1cccc(S(=O)(=O)N3CCc4ccccc43)c1)CC2	Pf growth 48h 10µM, Pf growth 96h 12µM (no result: NS1 inh)
CCCc1nc2c(=O)n(C)c(=O)nc-2n(C)n1	Pf growth 48h 5.2µM (no result: NS1 inh)
Cc1ccc(C[C@H](C(=O)O)N2C(=O)c3ccc(C(=O)O)cc3C2=O)c(C)c1	Pf growth 48h inconclusive (no result: NS1 inh)
COc1ccc(C(=O)/C=C/C(=O)N(Cc2ccccc2)C(C(=O)NC2CCCCC2)c2ccncc2)c(O)c1 (stereo not drawn)	Pf growth 48h inconclusive
O=C(NCCC1=CCCCC1)c1ccc(F)c(S(=O)(=O)N2CCOCC2)c1	Pf growth 48h inconclusive, Pf growth 96h 9.3µM
Cc1cc(C)n(-c2nc(SCCN(C)C)c3c4c(sc3n2)COC(C)(C)C4)n1	Pf growth 48h 1.9µM, Pf growth 96h 1.5µM
CN(C)Cc1cc(C(C)(C)C)cc(CN(C)C)c1O	none (no result: Pf growth 48h, Pf growth 96h, SARS PLP yeast)
O=C(Cn1nnc2c(cnn2-c2ccc(F)cc2)c1=O)Nc1ccccc1C(F)(F)F	none
O=C(CSc1nnc(-c2cccs2)n1C1CC1)NC1CCS(=O)(=O)C1 (stereo not drawn)	none (no result: NS1 inh)
O=C(CCCN1C(=O)C(c2ccccc2)Oc2cccnc21)NCc1ccccc1Cl (stereo not drawn)	none
Clc1ccc(-c2csc3ncnc(NCCN4CCOCC4)c23)cc1	Pf growth 96h inconclusive (no result: Pf growth 48h)
